This passage reports Potency results from PubChem BioAssay (Tox21).

Records with an inconclusive call do not appear. The source made the active and inactive calls. Unless noted, the call rests on the fitted dose curve.

Assay [1] in a line: Nuclear factor erythroid 2-related factor 2/antioxidant responsive element (Nrf2/ARE) small molecule agonists: qHTS cell viability counter screen in human keratinocytes (AID 1919968; active means well fitted curve in the direction sought with a large enough effect in the repeat runs; an effect the other way counts as inactive or inconclusive; further: nearly all actives have a fitted effect of over 55% in size; further: potency means the concentration at half of the fitted maximal effect). The method, boiled down:
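After a 5 h attachment period, ARE-reporter keratinocytes were dosed with compounds in DMSO and then cultured 23 h at 37 C. Cell viability came from CellTiter-Fluor signal read after a further 1 h.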
(qHTS replaces the single test concentration by a dilution series.)

Assay [2] addresses Gonadotropin-releasing hormone receptor (Homo sapiens) (UniProt P30968). The assay can be described thus: Human gonadotropin-releasing hormone receptor (GnRHR) small molecule agonists, calcium flux assay in GnRHR-HEK293 cells (AID 1920063). Further: nearly all actives have a fitted effect of over 35% in size. The method, boiled down:
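We seeded human GnRHR-expressing HEK293 cells for 18 hours, loaded them with calcium dye for an hour at 37 C, added test compounds, and recorded fluorescence intensity kinetically for three minutes.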

Assay [3] deals with KiSS-1 receptor (Homo sapiens) (UniProt Q969F8). Description: Human kisspeptin (KISS1R) small molecule agonists, calcium flux assay in KISS1R-HEK293 cells (AID 1920064; active means well fitted curve in the direction sought with a large enough effect in the repeat runs; an effect the other way counts as inactive or inconclusive). The method, boiled down: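 Kinetic calcium assay, 1 s sampling over 3 min at Ex/Em 480/540, in HEK293 cells engineered with human KISS1R; compounds delivered in DMSO after 1 h dye loading.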
The nature of assay [4]: G protein-coupled receptor (GPCR) small molecule agonists, calcium flux assay: HEK293 wild type cell line counter screen (AID 1920065). The method, boiled down: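 Calcium-sensitive dye, loaded 1 h at 37 C into cells cultured 18 h, reports compound-evoked calcium release as fluorescence (Ex/Em 480/540), measured over 3 min. Agonist mode; 15-point titrations, triplicate.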

A short description of assay [5]: p53 small molecule agonists, cell-based qHTS assay with human liver microsomes (AID 1963577). Further: potency means the concentration at half of the fitted maximal effect. The method in brief: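 p53RE-bla cells, 4,000/well, compound added after 5 h, with human liver microsomes 0.5 mg/mL and NADPH 0.5 mg/mL final; 16 h at 37 C, then LiveBLAzer 2 h RT, fluorescence.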
The target in assay [6] is 5-hydroxytryptamine receptor 2A (Homo sapiens) (UniProt P28223). The assay can be described thus: 5-hydroxytryptamine receptor 2A (HTR2A) small molecule agonists, cell-based qHTS assay (AID 1963587). Further: nearly all actives have a fitted effect of over 30% in size. The method, boiled down: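 CHO cells stably expressing human HTR2A, plated 18 h, loaded with calcium dye 1 h at 37 C. Agonist mode: compounds added and intracellular calcium fluorescence recorded kinetically for 2 min at 1 sec intervals.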

Assay [7] has as its target Muscarinic acetylcholine receptor M1 (Homo sapiens) (UniProt P11229). The assay can be described thus: Cholinergic receptor muscarinic 1 (CHRM1) small molecule antagonists, cell-based qHTS assay (AID 1963588). Further: nearly all actives have a fitted effect of over 40% in size. Further: potency means the concentration at half of the fitted maximal effect. The method, boiled down: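 CHRM1-CHO calcium-flux assay, antagonist mode. Cells were seeded 18 h, dye-loaded 1 h at 37 C and given compound for 5 min at RT, then acetylcholine was added at 50nM. FDSS fluorescence was read 3 min; 15 concentrations, three runs.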

For assay [8] the target is unchanged. Description: Cholinergic receptor muscarinic 1 (CHRM1) small molecule agonists, cell-based qHTS assay (AID 1963589). Further: nearly all actives have a fitted effect of over 35% in size. The method, boiled down:
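Measures agonist-induced intracellular calcium rise. Stable human CHRM1 CHO line, 1 h dye load at 37 C, compounds from DMSO, kinetic fluorescence read.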

Assay [9] can be described thus: p53 small molecule agonists, cell-based qHTS assay with rat liver microsomes (AID 1963578). The method, boiled down: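 p53RE-bla cells, 4,000/well, pre-incubated 5 h, then given compounds plus rat liver microsomes (0.5 mg/mL final) and NADPH (0.5 mg/mL final). Incubation 16 h at 37 C; beta-lactamase reporter read by LiveBLAzer fluorescence after 2 h at room temperature.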

Assay [10] in a line: p53 small molecule agonists, cell-based qHTS assay with human liver microsomes: qHTS cell viability counter screen (AID 1963579). Further: nearly all actives have a fitted effect of over 45% in size. Further: potency means the concentration at half of the fitted maximal effect. The method in brief: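 p53RE-bla cells, 4,000/well, dosed 5 hours after plating, with human liver microsomes (0.5 mg/mL final) plus NADPH (0.5 mg/mL final), 16 hours at 37 C. Viability read as CellTiter-Glo luminescence after 30 min at room temperature.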

Assay [11] has as its target 5-hydroxytryptamine receptor 2A (Homo sapiens) (UniProt P28223). The assay can be described thus: 5-hydroxytryptamine receptor 2A (HTR2A) small molecule antagonists, cell-based qHTS assay (AID 1963586). Further: nearly all actives have a fitted effect of over 45% in size. The method, boiled down:
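Antagonist-mode intracellular calcium assay: DOI (4 nM) added after 5 min compound pre-incubation at room temperature to dye-loaded HTR2A-CHO cells. Fluorescence followed for 3 min, sampled every second.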

Assay [12] addresses D(2) dopamine receptor (Homo sapiens) (UniProt P14416). The assay can be described thus: Dopamine D2 receptor (DRD2) small molecule agonists, cell-based qHTS assay (AID 1963594). Further: nearly all actives have a fitted effect of over 35% in size. The method, boiled down: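 HEK293 cells stably expressing human DRD2, pre-treated with PDE inhibitor Ro20-1724 (0.1 mM final) and compound 10 min at room temperature, then stimulated with NKH477 (200nM […]) for 30 min. cAMP read by HTRF (665/620 nm).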

Assay [13] shares this target. The assay can be described thus: Dopamine D2 receptor (DRD2) small molecule antagonists, cell-based qHTS assay (AID 1963595; active means well fitted inhibition curve with a large enough effect in the signal ratio in the repeat runs, with a control signal flat; the % refers to the signal ratio). The method, boiled down:
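Stable D2 receptor HEK293 line, 24 h after seeding. Compound preincubated 10 min, then quinpirole (12 nM) with forskolin analogue NKH477 (200 nM), 30 min, room temperature. Detection by time-resolved FRET of cAMP.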

The nature of assay [14]: p53 small molecule agonists, cell-based qHTS assay with rat liver microsomes: qHTS cell viability counter screen (AID 1963580). Further: nearly all actives have a fitted effect of over 45% in size. The method, boiled down: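 p53RE-bla HCT-116 cells were exposed 16 h at 37 C to compounds with rat liver microsomes (0.5 mg/mL) and NADPH (0.5 mg/mL). Viability was measured in the same wells as ATP content by CellTiter-Glo luminescence.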
The nature of assay [15]: p53 small molecule agonists, cell-based qHTS assay: qHTS cell viability counter screen (AID 1963581). Further: nearly all actives have a fitted effect of over 45% in size. The method, boiled down: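 Following 5 h attachment, HCT-116 p53RE-bla cells took up compound for 16 h at 37 C; the reporter was read with B/G FRET substrate (2 h RT), and viability then via CellTiter-Glo ATP luminescence.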
Assay [16] can be described thus: cAMP Responsive Elements (CRE) small molecule agonists, cell-based qHTS assay (AID 1963590). The method, boiled down:
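A CRE-responsive beta-lactamase reporter in HEK 293T cells was used. Treatment ran 3 h at 37 C; detection used LiveBLAzer B/G FRET substrate for 2 h at room temperature.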

A short description of assay [17]: cAMP Responsive Elements (CRE) small molecule antagonists, cell-based qHTS assay (AID 1963591; active means well fitted inhibition curve with a large enough effect in the signal ratio in the repeat runs, not every such curve was filed as active; the % refers to the signal ratio). The method, boiled down:
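HEK293T cells carrying a CRE-driven beta-lactamase reporter receive compound and NKH477 (0.25 uM final) for 3 h. Fluorescence from LiveBLAzer B/G FRET substrate is read after 2 h at room temperature.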

Assay [18] concerns the target Beta-2 adrenergic receptor (Homo sapiens) (UniProt P07550). Description: Adrenergic beta2 receptor (ADRB2) small molecule antagonists, cell-based qHTS assay (AID 1963592). Further: series mostly up to about 92 µM; nearly all actives have a fitted effect of over 50% in size. The method, boiled down: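 Cells (CHO, stable ADRB2 overexpression) incubated 18-20hr at 37C; compounds added from DMSO; agonist mix (1nM isoproterenol, 100uM IBMX, 25uM Ro-20-1724) added; 0.5hr RT; d2-cAMP and anti-cAMP-cryptate added; 1hr RT; 665/615 nm read.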

Assay [19] shares this target. The assay can be described thus: Adrenergic beta2 receptor (ADRB2) small molecule agonists, cell-based qHTS assay (AID 1963593). Further: potency means the concentration at half of the fitted maximal effect.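 On activation: CHO cells stably overexpressing human ADRB2.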 The method in brief: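 CHO cells stably over-expressing ADRB2 were plated overnight at 37C, then dosed with compounds plus a stimulation mix containing 100uM IBMX and 25uM Ro-20-1724 for 0.5hr at room temperature. cAMP was measured by HTRF competition, 1hr.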

The nature of assay [20]: p53 small molecule agonists, cell-based qHTS assay (AID 1963582; active means well fitted activation curve with a large enough effect in the signal ratio in the repeat runs, not every such curve was filed as active; the % refers to the signal ratio). The method in brief: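 In this cell-based concentration-response screen, a p53 response element drives beta-lactamase; cells received DMSO-borne compounds after 5 h culture and were incubated a further 16 h before FRET substrate development.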

KiSS-1 receptor (Homo sapiens), sequence (Q969F8 whole entry, looked up): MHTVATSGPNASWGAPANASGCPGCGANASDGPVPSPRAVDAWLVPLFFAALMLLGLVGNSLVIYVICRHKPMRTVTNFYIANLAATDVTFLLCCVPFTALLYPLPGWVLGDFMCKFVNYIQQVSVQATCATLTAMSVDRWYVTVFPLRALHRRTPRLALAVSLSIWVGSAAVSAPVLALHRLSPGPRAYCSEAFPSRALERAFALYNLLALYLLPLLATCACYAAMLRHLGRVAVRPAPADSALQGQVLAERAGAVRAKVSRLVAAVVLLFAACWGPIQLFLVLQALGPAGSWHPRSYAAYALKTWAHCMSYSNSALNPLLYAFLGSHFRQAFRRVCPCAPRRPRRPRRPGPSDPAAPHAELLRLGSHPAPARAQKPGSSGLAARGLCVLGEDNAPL
D(2) dopamine receptor (Homo sapiens), sequence (P14416 whole entry, looked up): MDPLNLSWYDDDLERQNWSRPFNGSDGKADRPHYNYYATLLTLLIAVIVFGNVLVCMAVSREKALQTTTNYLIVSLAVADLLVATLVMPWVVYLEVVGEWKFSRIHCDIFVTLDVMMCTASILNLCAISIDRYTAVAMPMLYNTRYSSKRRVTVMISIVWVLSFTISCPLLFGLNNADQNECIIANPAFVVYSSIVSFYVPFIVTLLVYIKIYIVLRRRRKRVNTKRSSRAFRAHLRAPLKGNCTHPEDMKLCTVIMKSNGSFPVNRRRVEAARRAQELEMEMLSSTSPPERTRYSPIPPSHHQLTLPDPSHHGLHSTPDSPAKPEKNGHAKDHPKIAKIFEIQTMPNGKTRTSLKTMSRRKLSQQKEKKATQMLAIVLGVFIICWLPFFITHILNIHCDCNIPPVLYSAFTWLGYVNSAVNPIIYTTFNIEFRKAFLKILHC
5-hydroxytryptamine receptor 2A (Homo sapiens), sequence (P28223 whole entry, looked up): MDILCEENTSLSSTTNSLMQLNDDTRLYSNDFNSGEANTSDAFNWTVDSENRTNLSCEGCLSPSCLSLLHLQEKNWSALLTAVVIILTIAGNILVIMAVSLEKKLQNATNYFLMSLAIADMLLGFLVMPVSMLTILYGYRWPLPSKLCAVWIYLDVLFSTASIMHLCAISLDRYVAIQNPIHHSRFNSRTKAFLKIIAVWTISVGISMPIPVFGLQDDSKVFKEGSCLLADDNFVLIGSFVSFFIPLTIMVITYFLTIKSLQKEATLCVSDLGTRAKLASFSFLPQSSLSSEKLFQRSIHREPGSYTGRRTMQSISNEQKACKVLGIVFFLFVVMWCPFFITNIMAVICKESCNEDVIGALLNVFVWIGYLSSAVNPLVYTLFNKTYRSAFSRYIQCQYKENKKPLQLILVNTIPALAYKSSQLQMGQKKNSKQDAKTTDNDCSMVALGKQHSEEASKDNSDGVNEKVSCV
Gonadotropin-releasing hormone receptor (Homo sapiens), sequence (P30968 whole entry, looked up): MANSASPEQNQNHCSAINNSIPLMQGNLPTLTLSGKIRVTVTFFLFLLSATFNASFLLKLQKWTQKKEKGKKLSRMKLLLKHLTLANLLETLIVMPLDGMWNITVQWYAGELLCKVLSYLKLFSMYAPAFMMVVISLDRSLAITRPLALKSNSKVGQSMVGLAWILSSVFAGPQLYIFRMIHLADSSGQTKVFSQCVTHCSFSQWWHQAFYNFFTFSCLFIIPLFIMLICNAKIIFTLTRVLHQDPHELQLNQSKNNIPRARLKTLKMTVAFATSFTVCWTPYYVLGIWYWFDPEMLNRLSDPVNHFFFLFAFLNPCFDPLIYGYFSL
Beta-2 adrenergic receptor (Homo sapiens), sequence (P07550 whole entry, looked up): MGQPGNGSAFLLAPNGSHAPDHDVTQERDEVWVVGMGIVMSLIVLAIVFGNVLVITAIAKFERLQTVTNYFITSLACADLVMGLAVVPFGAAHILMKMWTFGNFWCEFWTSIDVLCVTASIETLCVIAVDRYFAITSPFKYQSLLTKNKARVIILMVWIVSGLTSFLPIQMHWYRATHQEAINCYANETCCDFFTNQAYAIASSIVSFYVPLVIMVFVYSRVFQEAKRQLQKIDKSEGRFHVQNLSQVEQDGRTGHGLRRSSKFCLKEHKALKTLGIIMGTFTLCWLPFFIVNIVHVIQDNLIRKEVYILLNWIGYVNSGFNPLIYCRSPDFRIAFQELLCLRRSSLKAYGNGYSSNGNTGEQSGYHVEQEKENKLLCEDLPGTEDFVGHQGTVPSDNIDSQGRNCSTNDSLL
Muscarinic acetylcholine receptor M1 (Homo sapiens), sequence (P11229 whole entry, looked up): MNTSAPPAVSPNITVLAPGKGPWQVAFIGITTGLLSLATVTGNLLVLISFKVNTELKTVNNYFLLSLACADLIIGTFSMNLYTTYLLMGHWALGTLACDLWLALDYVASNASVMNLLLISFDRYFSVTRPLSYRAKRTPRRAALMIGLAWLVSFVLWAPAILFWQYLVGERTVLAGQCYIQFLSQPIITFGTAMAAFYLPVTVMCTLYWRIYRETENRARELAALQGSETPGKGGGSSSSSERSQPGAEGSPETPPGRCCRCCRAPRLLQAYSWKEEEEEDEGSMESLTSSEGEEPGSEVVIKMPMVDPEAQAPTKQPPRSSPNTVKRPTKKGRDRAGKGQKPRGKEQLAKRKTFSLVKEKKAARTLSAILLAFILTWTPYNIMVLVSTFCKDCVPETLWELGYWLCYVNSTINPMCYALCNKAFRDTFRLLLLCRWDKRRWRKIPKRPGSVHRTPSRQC

As to `CO/C=C(/C(=O)OC)c1ccccc1Oc1cc(Oc2ccccc2C#N)ncn1`, in assay [1], the Potency was 6.11 µM (active). Moreover, the Potency entry in assay [2], in assay [3], in assay [4], in assay [5], in assay [6] and in assay [7] was “inactive” each time. In addition, the Potency entry in assay [8] was “inactive”.

With `Oc1cc(Cl)c(Cl)c(Cl)c1Cl`, the Potency in assay [1] is 53.2 µM (active); in assay [10] it was 17.8 µM (active). In addition, the Potency entry in assay [2], in assay [3], in assay [4], in [9], in assay [11] and in assay [6] was “inactive” each time. Further, the Potency entry in assay [8], in assay [12] and in assay [13] was “inactive” each time.

For the compound `Brc1cccc(-c2ccccc2)c1`, the Potency entry in [1], in [2], in [3], in assay [4], in assay [10] and in [14] was “inactive” each time. In addition, the Potency result in [15], in assay [11], in assay [6], in [7], in [8] and in [16] was “inactive” in each case. The Potency entry in assay [17], in assay [18], in assay [19], in [12] and in assay [13] was “inactive” throughout.

On to `C[C@]12CC[C@H]3[C@@H](CCC4=CC(=O)CC[C@@H]43)[C@@H]1CC[C@@H]2OC(=O)CCc1ccco1`, for which the Potency entry in assay [1], in assay [2], in [3], in assay [4], in [9] and in [10] was “inactive” throughout. The Potency result in [14], in [15], in assay [11], in assay [6] and in [8] was “inactive” throughout. Besides, the Potency in assay [7] was 1.3 µM (active); in assay [19], 2.98 µM (active).

As to `CCOP(=S)(OCC)SCS(=O)(=O)CC`, the Potency entry in assay [1], in assay [2], in [3], in assay [4], in assay [14] and in assay [15] was “inactive” each time. Moreover, the Potency entry in assay [20], in assay [11], in assay [6], in assay [7], in assay [8] and in [17] was “inactive” in each case. The Potency result in assay [18], in assay [19], in assay [12] and in assay [13] was “inactive” each time. In [5], the Potency was 1.62 µM (active).

As to `CCCSC(=O)N(CCC)CCC`, the Potency entry in [1], in assay [2], in assay [3], in assay [4], in [9] and in assay [10] was “inactive” throughout. The Potency result in [14], in assay [15], in assay [6], in [7], in assay [8] and in [16] was “inactive” in each case. For the same compound, the Potency result in [17], in assay [18], in [19], in [12] and in assay [13] was “inactive” throughout.

On to `C[C@H]1[C@H](c2ccc(Cl)cc2)SC(=O)N1C(=O)NC1CCCCC1`, for which the Potency result in assay [1], in assay [2], in assay [3], in assay [4], in assay [9] and in assay [10] was “inactive” in each case. Further, the Potency entry in [14], in assay [15], in [11], in [6], in assay [7] and in assay [8] was “inactive” each time. The Potency result in assay [17], in assay [18], in [12] and in assay [13] was “inactive” in each case.
